Outcome and AC50 data for 37 molecules are collected here from PubChem BioAssay (EPA / NIEHS).

Some compounds were tested as several samples or in several runs, with calls that do not always agree. Calls of active or inactive are those of the source. How the source made its calls: active means hit-call score of the fitted dose curve at least 0.9, where 1 is the maximum; inactive means score below 0.9.

Read-out in one assay: not listed separately
Put plainly: BSK_SAg_PBMCCytotoxicity: PBMC Cytotoxicity Assessment in the BioMAP Diversity Plus: SAg Assay (AID 2283093).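 Further: fitted both ways against DMSO so a hit may be loss or gain of signal.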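 On AC50: PBMC superantigen activated with SEB plus TSST-1 one hour after compound addition.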 The note with it: primary human HUVEC with PBMC. The gist of the method:
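PBMC viability by Alamar Blue reduction, fluorescence read at 546/580 nm after 6 h dye exposure. Cells were dosed 1 h before SEB plus TSST-1 activation (20 ng/mL final each), then held 90 h; endothelial/PBMC human co-culture.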
Take `Cc1c([N+](=O)[O-])c(C)c([N+](=O)[O-])c(C(C)(C)C)c1[N+](=O)[O-]`: the outcome was inactive.

`CCN(CC)C(=O)C(Cl)=C(C)OP(=O)(OC)OC`: the result was inactive.

With `COCC(=O)N(c1c(C)cccc1C)[C@H](C)C(=O)OC`, the outcome was inactive.

For `O=C(CCl)NCO`, the result was inactive.

`Cc1ccc2nc3sc(=O)sc3nc2c1`: the outcome was inactive.

As to `O=C1C=CC(=O)c2ccccc21`, the AC50 (in general, the midpoint of the concentration-response curve, whichever way the signal moves) was 0.102 µM (active).

With `Cc1cc(Cl)ccc1N`, the outcome was inactive.

For `CCCCCCCCCCCCN(C)C`, the outcome was inactive.

On to `Nc1c(Oc2ccccc2)cc(O)c2c1C(=O)c1ccccc1C2=O`, for which the outcome was inactive.

Turning to `CCOC(=O)CC(=O)CCl`, the AC50 is 9.62 µM (active).

For the molecule `Cc1cc(Cl)ccc1OC(C)C(=O)O` (configuration not stated), the result was inactive.

Turning to `CCCCOC(=O)COC(=O)c1ccccc1C(=O)OCCCC`, the outcome was inactive.

Read-out in another assay: Interleukin-8 (IL8), CXCL8 (gene 3576)
Put plainly: BSK_SAg_IL8: BioMAP Diversity Plus: SAg Assay for Interleukin-8 (IL8) Biomarker Activity (AID 2283094). The note with it: primary human HUVEC with PBMC; actives raise or lower the signal. The gist of the method: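 Chemicals were dosed onto a human endothelial–PBMC co-culture, and IL-8 was quantified by ELISA after 24 h. Both increases and decreases were fitted relative to DMSO.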
For the molecule `Oc1c(Br)cc(Br)cc1Br`, the result was inactive.

Consider `c1ccc2sc(SNC3CCCCC3)nc2c1`, for which the result was inactive.

As for `CCOP(=O)(OCC)SCCSCC`, the result was inactive.

As for `Cc1cc(C)cc(C)c1`, the result was inactive.

In the case of `O=S(=O)(c1ccc(Cl)cc1)c1cc(Cl)c(Cl)cc1Cl`, the result was inactive.

With `Cc1ccccc1OP(=O)(Oc1ccccc1)Oc1ccccc1`, the AC50 was 9.82 µM (active).

For the molecule `OCCCCO`, the outcome was inactive.

Consider `CC(C)(COCC1CO1)COCC1CO1` (configuration not stated), for which the outcome was inactive.

For `OC(Cc1ccccc1Cl)(Cn1cncn1)C1(Cl)CC1` (configuration not stated), the result was inactive.

In the case of `CCCCN(CCCC)C(=S)[S-].CCCCN(CCCC)C(=S)[S-].[Ni+2]`, the result was inactive.

Regarding `C[C@]12CC[C@@H](O)C[C@@H]1CC[C@@H]1[C@@H]2CC[C@]2(C)C(=O)CC[C@@H]12`, the result was inactive.

Regarding `CCOP(=S)(OCC)OP(=S)(OCC)OCC`, the AC50 was 36 µM (active).

For `OCCN(CCO)CCO`, the outcome was inactive.

As for `O=C(O)COc1cc(Cl)c(Cl)cc1Cl`, the result was inactive.

For `Clc1cccc(Cl)c1Cl`, the outcome was inactive.

As to `Clc1cccc(Cl)c1`, the outcome was inactive.

Take `O=[N+]([O-])c1cccc2ccccc12`: the outcome was inactive.

Take `Cc1ccc(OP(=O)(Oc2ccc(C)cc2C)Oc2ccc(C)cc2C)c(C)c1`: the AC50 is 4.7 µM (active).

For `CCC(C)(C#N)N=NC(C)(C#N)CC` (configuration not stated), the result was inactive.

Take `NC(=O)CCl`: the result was inactive.

As to `Cc1cccc(OP(=O)(Oc2cccc(C)c2)Oc2cccc(C)c2)c1`, the result was inactive.

As to `CC(C)N(C(=O)CCl)c1ccccc1`, the outcome was inactive.

Take `c1ccc(-c2cccc(-c3ccccc3)c2)cc1`: the AC50 was 20 µM (active).

`O=S(=O)(C(Cl)(Cl)Cl)C(Cl)(Cl)Cl`: the AC50 was 1.79 µM (active).

Turning to `O=c1oc2ccccc2c(O)c1C(CC(O)c1ccc(-c2ccc(Br)cc2)cc1)c1ccccc1` (configuration not stated), the result was inactive.

As for `Cc1c([N+](=O)[O-])c(C)c([N+](=O)[O-])c(C(C)(C)C)c1[N+](=O)[O-]`, the result was inactive.

Consider `CCN(CC)C(=O)C(Cl)=C(C)OP(=O)(OC)OC`, for which the result was inactive.

`COCC(=O)N(c1c(C)cccc1C)[C@H](C)C(=O)OC`: the outcome was inactive.

For the molecule `O=C(CCl)NCO`, the result was inactive.

With `Cc1ccc2nc3sc(=O)sc3nc2c1`, the result was inactive.

Regarding `O=C1C=CC(=O)c2ccccc21`, the AC50 is 0.709 µM (active).

Consider `Cc1cc(Cl)ccc1N`, for which the outcome was inactive.

`CCCCCCCCCCCCN(C)C`: the result was inactive.

As to `Nc1c(Oc2ccccc2)cc(O)c2c1C(=O)c1ccccc1C2=O`, the AC50 is 1.56 µM (active).

With `CCOC(=O)CC(=O)CCl`, the AC50 is 9.73 µM (active).

`Cc1cc(Cl)ccc1OC(C)C(=O)O` (configuration not stated): the outcome was inactive.

In the case of `CCCCOC(=O)COC(=O)c1ccccc1C(=O)OCCCC`, the result was inactive.

Read-out in the next assay: not listed separately
Put plainly: BSK_SAg_Proliferation: Cell Proliferation Assessment in the BioMAP Diversity Plus: SAg Assay (AID 2283095).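 Further: relative cell number as total protein by SRB absorbance in sub-confluent culture.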 The note with it: primary human HUVEC with PBMC. The gist of the method:
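Absorbance of sulforhodamine B at 560 nm reports total protein in a human vascular endothelial/PBMC co-culture after 96 h chemical exposure. Gain or loss of signal is fitted in both directions against DMSO.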
As for `Oc1c(Br)cc(Br)cc1Br`, the AC50 was 20 µM (active).

As for `c1ccc2sc(SNC3CCCCC3)nc2c1`, the AC50 is 29.2 µM (active).

`CCOP(=O)(OCC)SCCSCC`: the outcome was inactive.

Turning to `Cc1cc(C)cc(C)c1`, the outcome was inactive.

With `O=S(=O)(c1ccc(Cl)cc1)c1cc(Cl)c(Cl)cc1Cl`, the AC50 is 10.8 µM (active).

Regarding `Cc1ccccc1OP(=O)(Oc1ccccc1)Oc1ccccc1`, the result was inactive.

Consider `OCCCCO`, for which the AC50 is 0.61 µM (active) and the outcome was inactive.

On to `CC(C)(COCC1CO1)COCC1CO1` (configuration not stated), for which the AC50 was 36.7 µM (active).

As to `OC(Cc1ccccc1Cl)(Cn1cncn1)C1(Cl)CC1` (configuration not stated), the result was inactive.

As to `CCCCN(CCCC)C(=S)[S-].CCCCN(CCCC)C(=S)[S-].[Ni+2]`, the result was inactive.

For the molecule `C[C@]12CC[C@@H](O)C[C@@H]1CC[C@@H]1[C@@H]2CC[C@]2(C)C(=O)CC[C@@H]12`, the result was inactive.

With `CCOP(=S)(OCC)OP(=S)(OCC)OCC`, the half-maximal activity concentration (AC50) was 20 µM (active).

As to `OCCN(CCO)CCO`, the outcome was inactive.

For the molecule `O=C(O)COc1cc(Cl)c(Cl)cc1Cl`, the result was inactive.

Turning to `Clc1cccc(Cl)c1Cl`, the result was inactive.

`Clc1cccc(Cl)c1`: the result was inactive.

Consider `O=[N+]([O-])c1cccc2ccccc12`, for which the result was inactive.

With `Cc1ccc(OP(=O)(Oc2ccc(C)cc2C)Oc2ccc(C)cc2C)c(C)c1`, the AC50 was 12.9 µM (active).

With `CCC(C)(C#N)N=NC(C)(C#N)CC` (configuration not stated), the result was inactive.

For the molecule `NC(=O)CCl`, the outcome was inactive.

Consider `Cc1cccc(OP(=O)(Oc2cccc(C)c2)Oc2cccc(C)c2)c1`, for which the result was inactive.

Turning to `CC(C)N(C(=O)CCl)c1ccccc1`, the AC50 was 3.59 µM (active).

Regarding `c1ccc(-c2cccc(-c3ccccc3)c2)cc1`, the AC50 was 29.2 µM (active).

`O=S(=O)(C(Cl)(Cl)Cl)C(Cl)(Cl)Cl`: the AC50 was 0.798 µM (active).

Take `O=c1oc2ccccc2c(O)c1C(CC(O)c1ccc(-c2ccc(Br)cc2)cc1)c1ccccc1` (configuration not stated): the AC50 is 26.4 µM (active).

On to `Cc1c([N+](=O)[O-])c(C)c([N+](=O)[O-])c(C(C)(C)C)c1[N+](=O)[O-]`, for which the concentration at half-maximal activity (AC50) is 6.82 µM (active).

On to `CCN(CC)C(=O)C(Cl)=C(C)OP(=O)(OC)OC`, for which the outcome was inactive.

On to `COCC(=O)N(c1c(C)cccc1C)[C@H](C)C(=O)OC`, for which the outcome was inactive.

Regarding `O=C(CCl)NCO`, the result was inactive.

Regarding `Cc1ccc2nc3sc(=O)sc3nc2c1`, the AC50 is 7.93 µM (active).

With `O=C1C=CC(=O)c2ccccc21`, the AC50 is 0.125 µM (active).

Regarding `Cc1cc(Cl)ccc1N`, the outcome was inactive.

On to `CCCCCCCCCCCCN(C)C`, for which the result was inactive.

Turning to `Nc1c(Oc2ccccc2)cc(O)c2c1C(=O)c1ccccc1C2=O`, the outcome was inactive.

As to `CCOC(=O)CC(=O)CCl`, the AC50 is 16.2 µM (active).

On to `Cc1cc(Cl)ccc1OC(C)C(=O)O` (configuration not stated), for which the result was inactive.

Turning to `CCCCOC(=O)COC(=O)c1ccccc1C(=O)OCCCC`, the result was inactive.
